Our source for the composite z-score and z-score values is PubChem BioAssay.

A short description of experiment [1]: binders of probe aFSTL3 on microarray, primary screen, stem cell growth factor project, biochemical, small-molecule microarray, fluorescence 635/667 (AID 1064).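 Further: measures binding of the biotinylated anti-FSTL3 antibody to printed compounds.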 The following applies: higher = more signal.
A short description of experiment [2]: binders from COS7 lysate, DM2A8 probe, primary screen, torsin A project, cell lysate, small-molecule microarray, fluorescence 635/667 (AID 1065). The conditions noted are these: higher = more signal, COS7 lysate expressing mutant human TOR1A.
Experiment [3] is described as follows: binders of probe aFGF2 on microarray, primary screen, stem cell growth factor project, biochemical, small-molecule microarray, fluorescence 635/667 (AID 1067).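 Further: measures binding of biotinylated aFGF2 protein to printed compounds on slides; z-score merges feature fluorescence and signal-to-noise across triplicate slides.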 The conditions noted are these: higher = more signal.
A short description of experiment [4]: binders of probe aFGF10 on microarray, primary screen, stem cell growth factor project, biochemical, small-molecule microarray, fluorescence 635/667 (AID 1071).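 Further: score merges 667 nm spot intensity and signal to noise from triplicate slides.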 The following applies: higher = more signal.
The target of experiment [5] is Neurogenic locus notch homolog protein 2 (Homo sapiens) (UniProt Q04721). The experiment can be described thus: Notch2 binders on small-molecule microarrays, primary screen, biochemical, small-molecule microarray, 635 nm fluorescence, stem cell growth factors (AID 1073). The conditions noted are these: Notch2 binding, higher = more signal.
Neurogenic locus notch homolog protein 2 (Homo sapiens), sequence (Q04721 whole entry, looked up, canonical isoform): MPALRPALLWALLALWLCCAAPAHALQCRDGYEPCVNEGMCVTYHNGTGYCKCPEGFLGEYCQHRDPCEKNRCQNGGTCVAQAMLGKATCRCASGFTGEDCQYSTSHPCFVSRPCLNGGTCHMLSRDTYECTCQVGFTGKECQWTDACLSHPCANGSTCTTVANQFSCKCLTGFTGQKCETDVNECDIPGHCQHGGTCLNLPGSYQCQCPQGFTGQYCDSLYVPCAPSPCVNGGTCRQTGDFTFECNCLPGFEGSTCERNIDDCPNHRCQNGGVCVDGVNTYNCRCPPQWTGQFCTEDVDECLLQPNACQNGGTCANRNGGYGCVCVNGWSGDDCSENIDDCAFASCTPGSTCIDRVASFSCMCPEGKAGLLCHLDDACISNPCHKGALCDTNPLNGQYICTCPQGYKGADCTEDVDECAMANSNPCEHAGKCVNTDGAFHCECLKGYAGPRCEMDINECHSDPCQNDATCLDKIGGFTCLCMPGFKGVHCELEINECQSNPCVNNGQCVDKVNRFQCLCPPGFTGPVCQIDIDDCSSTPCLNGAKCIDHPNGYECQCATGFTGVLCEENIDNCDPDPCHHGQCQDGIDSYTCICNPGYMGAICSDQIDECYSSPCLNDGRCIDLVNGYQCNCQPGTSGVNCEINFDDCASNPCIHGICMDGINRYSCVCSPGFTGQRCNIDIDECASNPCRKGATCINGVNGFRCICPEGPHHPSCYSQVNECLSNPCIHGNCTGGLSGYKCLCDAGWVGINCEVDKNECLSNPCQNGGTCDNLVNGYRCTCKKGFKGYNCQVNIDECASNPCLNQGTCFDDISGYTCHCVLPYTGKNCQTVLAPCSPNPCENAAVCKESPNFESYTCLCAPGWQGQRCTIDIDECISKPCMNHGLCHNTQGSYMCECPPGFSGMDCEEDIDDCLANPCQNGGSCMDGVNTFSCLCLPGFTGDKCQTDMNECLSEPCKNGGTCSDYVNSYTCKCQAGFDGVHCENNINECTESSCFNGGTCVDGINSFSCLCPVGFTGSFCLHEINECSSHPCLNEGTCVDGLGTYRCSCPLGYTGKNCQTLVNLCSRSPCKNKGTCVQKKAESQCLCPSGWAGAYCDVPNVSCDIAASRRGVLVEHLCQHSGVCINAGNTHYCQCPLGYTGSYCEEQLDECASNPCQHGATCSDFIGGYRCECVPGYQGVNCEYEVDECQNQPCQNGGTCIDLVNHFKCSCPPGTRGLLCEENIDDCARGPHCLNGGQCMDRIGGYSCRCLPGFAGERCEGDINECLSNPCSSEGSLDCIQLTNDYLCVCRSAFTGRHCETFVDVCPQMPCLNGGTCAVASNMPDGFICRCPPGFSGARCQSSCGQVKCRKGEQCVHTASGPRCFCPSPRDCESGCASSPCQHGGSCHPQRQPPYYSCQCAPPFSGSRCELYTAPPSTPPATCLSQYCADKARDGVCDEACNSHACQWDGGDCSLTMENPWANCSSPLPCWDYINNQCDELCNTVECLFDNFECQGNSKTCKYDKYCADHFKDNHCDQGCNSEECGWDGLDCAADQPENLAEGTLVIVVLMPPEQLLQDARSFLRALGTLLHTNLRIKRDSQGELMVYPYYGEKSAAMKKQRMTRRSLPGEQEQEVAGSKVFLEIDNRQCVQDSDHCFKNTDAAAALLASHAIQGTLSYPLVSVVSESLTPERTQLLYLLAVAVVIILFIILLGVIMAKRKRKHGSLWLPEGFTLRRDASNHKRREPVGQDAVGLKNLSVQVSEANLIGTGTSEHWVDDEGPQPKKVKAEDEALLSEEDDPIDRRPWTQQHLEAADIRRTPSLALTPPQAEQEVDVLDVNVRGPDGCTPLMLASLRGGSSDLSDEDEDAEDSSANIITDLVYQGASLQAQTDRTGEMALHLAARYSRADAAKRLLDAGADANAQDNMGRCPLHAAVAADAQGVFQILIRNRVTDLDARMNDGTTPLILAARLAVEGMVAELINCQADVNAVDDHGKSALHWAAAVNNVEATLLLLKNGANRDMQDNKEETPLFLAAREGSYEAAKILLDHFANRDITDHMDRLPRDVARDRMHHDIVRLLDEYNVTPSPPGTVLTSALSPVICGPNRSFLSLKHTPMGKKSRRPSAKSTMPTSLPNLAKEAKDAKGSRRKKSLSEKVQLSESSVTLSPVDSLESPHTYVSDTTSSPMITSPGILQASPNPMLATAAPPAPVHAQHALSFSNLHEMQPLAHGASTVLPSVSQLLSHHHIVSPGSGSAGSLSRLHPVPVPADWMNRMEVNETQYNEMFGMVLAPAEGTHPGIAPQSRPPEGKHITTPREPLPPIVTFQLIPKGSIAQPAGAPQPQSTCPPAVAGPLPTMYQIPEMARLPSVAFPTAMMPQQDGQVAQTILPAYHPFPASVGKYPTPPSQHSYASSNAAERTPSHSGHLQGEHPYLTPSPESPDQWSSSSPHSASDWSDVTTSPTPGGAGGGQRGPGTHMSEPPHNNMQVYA
For experiment [6], the target named is Pro-neuregulin-1, membrane-bound isoform (Homo sapiens) (UniProt Q02297). The experiment can be described thus: NRG1 binders on small-molecule microarrays, primary screen, psychiatric disease protein project, biochemical, small-molecule microarray, fluorescence 635/667 (AID 1075).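 Further: score combines 667 nm spot fluorescence with signal to noise.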 The conditions noted are these: NRG1 binding, 635 nm fluorescence, higher = more signal.
Pro-neuregulin-1, membrane-bound isoform (Homo sapiens), sequence (Q02297 whole entry, looked up, canonical isoform): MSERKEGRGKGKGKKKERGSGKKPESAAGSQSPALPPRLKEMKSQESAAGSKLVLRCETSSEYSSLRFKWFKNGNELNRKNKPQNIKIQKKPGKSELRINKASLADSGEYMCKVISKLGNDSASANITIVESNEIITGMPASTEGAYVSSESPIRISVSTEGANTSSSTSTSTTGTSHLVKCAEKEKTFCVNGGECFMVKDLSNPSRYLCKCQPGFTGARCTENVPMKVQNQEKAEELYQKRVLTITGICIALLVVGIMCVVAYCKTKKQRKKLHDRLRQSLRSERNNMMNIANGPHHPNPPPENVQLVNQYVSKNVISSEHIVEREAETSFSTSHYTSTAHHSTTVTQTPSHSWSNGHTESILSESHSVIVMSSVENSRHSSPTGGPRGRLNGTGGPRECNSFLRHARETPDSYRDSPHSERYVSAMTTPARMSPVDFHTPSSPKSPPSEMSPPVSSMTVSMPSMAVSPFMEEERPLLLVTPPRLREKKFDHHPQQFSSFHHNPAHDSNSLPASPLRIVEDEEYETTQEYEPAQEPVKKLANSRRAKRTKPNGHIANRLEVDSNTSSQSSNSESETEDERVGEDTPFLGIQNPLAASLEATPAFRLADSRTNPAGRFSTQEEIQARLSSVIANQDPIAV

The subject of experiment [7] is Neuregulin-1 EGF-like domain. The experiment in a line: binders of neuregulin-1 EGF-like domain, primary screen, biochemical, small-molecule microarray, 635 nm fluorescence (AID 1081).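 Further: binding of the protein to compounds printed on small-molecule microarray slides.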 The following applies: small-molecule microarray binding, higher = more signal.
The nature of experiment [8]: FRG1 promoter luciferase signal modulators, primary screen, FRG1 inhibition for FSHD, cell-based, C2C12 myotubes, firefly/Renilla luciferase, luminescence (AID 1084). The conditions noted are these: higher = more signal, called active from +8 up or from −8 down.
A short description of experiment [9]: binders of probe aFST on microarray, primary screen, stem cell growth factor project, biochemical, small-molecule microarray, fluorescence 635/667 (AID 1086).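 Further: score merges 667 nm fluorescence with signal-to-noise of each printed compound spot.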 The conditions noted are these: higher = more signal.
The nature of experiment [10]: binders of probe aHhip on microarray, primary screen, stem cell growth factor project, biochemical, small-molecule microarray, fluorescence 635/667 (AID 1087).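 Further: score merges spot fluorescence at 667nm with spot signal to noise ratio.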 The conditions noted are these: higher = more signal.
Experiment [11] has as its system PRMT1 (protein arginine N-methyltransferase 1). The experiment can be described thus: PRMT1 binders on small-molecule microarrays, primary screen, biochemical, small-molecule microarray, 635 nm fluorescence (AID 1088).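 Further: binding of Prmt1 protein to compounds spotted on small-molecule microarray slides.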 The conditions noted are these: small-molecule microarray binding, higher = more signal.
Experiment [12] in a line: yeast growth modulation, basal conditions, primary screen, YJM789 clinical isolate, OD600, 24 h (AID 1089).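 Further: growth of clinical yeast isolate S. cerevisiae YJM 789 seeded 1000 cells per well; test concentration not given here.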 The conditions noted are these: S. cerevisiae YJM789 growth, higher = more signal, called active from +8 up or from −8 down.
Experiment [13] is described as follows: fission yeast growth modulation, primary screen, strain 972, OD600, 24 h, no modulator (AID 1090).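 Further: basal condition with compound alone and no growth modifier present; test concentration not given here.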 The following applies: S. pombe 972 growth, higher = more signal, called active from +8 up or from −8 down.
Experiment [14] is described as follows: S. cerevisiae growth modulation with rapamycin, primary screen, strain BY4716, OD600, 96 h (AID 1091). Further: test concentration not given here. The conditions noted are these: higher = more signal, called active from +8 up or from −8 down.
In experiment [15] the target is Torsin-1A-interacting protein 2 (Homo sapiens) (UniProt Q8NFQ8). The experiment can be described thus: LULL1 binders on small-molecule microarray, primary screen, cell lysate, human LULL1 lysate, 635/667 nm fluorescence (AID 1092).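 Further: probe is lysate of COS7 cells overexpressing human LULL1; score merges per-feature 667 nm fluorescence with signal-to-noise.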 The following applies: hLULL1 lysate binding, 635 nm fluorescence, higher = more signal.
Torsin-1A-interacting protein 2 (Homo sapiens), sequence (Q8NFQ8 whole entry, looked up): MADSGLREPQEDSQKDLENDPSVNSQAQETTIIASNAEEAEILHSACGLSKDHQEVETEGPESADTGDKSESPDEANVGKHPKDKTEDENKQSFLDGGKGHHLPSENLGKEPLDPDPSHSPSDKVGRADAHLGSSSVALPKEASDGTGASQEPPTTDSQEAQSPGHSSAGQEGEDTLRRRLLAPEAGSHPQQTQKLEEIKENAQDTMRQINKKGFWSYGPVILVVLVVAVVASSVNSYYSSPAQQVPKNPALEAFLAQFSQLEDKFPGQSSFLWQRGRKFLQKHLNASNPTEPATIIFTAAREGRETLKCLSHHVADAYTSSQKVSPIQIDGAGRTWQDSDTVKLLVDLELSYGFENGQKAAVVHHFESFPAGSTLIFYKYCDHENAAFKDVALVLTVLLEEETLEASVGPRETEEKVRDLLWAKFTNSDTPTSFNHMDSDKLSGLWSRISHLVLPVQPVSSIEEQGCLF
Experiment [16] is described as follows: E. coli growth modulation, two-sided OD650, primary screen, E. coli filamentation project, strain DRC41, 24 h (AID 1093).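 Further: MC1000 strain lacking acrAB efflux and sulA so SOS filamentation is blocked; test concentration not given here.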 The conditions noted are these: OD650, 24 h, higher = more signal, called active from +8 up or from −8 down.
The nature of experiment [17]: small-molecule microarray binders of probe aLefty2, primary screen, biochemical, biotinylated probe, 635/667 nm fluorescence (AID 1094).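 Further: score merges spot fluorescence near 667 nm with spot signal-to-noise ratio.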 The following applies: higher = more signal.
Experiment [18] relates to Noggin (protein binding on small-molecule microarray). The experiment can be described thus: Noggin binders on small-molecule microarray, primary screen, biochemical, 635/667 nm fluorescence (AID 1095).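 Further: score merges 667 nm feature fluorescence with signal to noise over triplicate slides.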 The following applies: 635 nm fluorescence, higher = more signal.
Experiment [19] deals with Neurogenic locus notch homolog protein 3 (Homo sapiens) (UniProt Q9UM47). The experiment can be described thus: NOTCH3 binders on small-molecule microarray, primary screen, biochemical, 635/667 nm fluorescence (AID 1096). The following applies: NOTCH3 binding, 635 nm fluorescence, higher = more signal.
Experiment [20] in a line: small-molecule microarray binders of probe aEGFR, primary screen, biochemical, biotinylated probe, 635/667 nm fluorescence (AID 1097).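 Further: probe is a biotinylated anti-EGFR antibody binding compounds printed on slides; score combines fluorescence near 667 nm and signal to noise of each spot.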 The conditions noted are these: higher = more signal.

Molecules are shown by their SMILES. Several values for one entry are separate records, joined by “and”; a condition that tells them apart may be missing. Equal values may be shown once. Activity calls are given as the source filed them.

Turning to `C=CCN(C(=O)C(c1cccs1)N(C(=O)/C=C\C(=O)O)c1ccc(CCO)cc1)c1ccc(OC)cc1` (stereo not given), the composite z-score in [1] was 0.862 and 1.92; in [2], -0.812 and -1.02; in experiment [3] it was -0.236 and -0.312; in experiment [4], -1.73 and -1.74; in experiment [5] it was -1.21 and -2.49; in experiment [6] it was 0.017 and -1.66. Moreover, the composite z-score in [7] is 0.877 and -1.46; in [9], -0.889 and -1.13; in experiment [10], -0.134 and -0.204; in experiment [11], -1.26 and -1.84; in experiment [15], -0.879 and -1.32; in [17] it was -0.0446 and -0.0463. For the same compound, the composite z-score was -1.86 and -2.24 in [18]; -0.314 and -1.78 in experiment [19]; -0.231 and -0.348 in experiment [20]. The z-score was 0.253 (inactive) and 0.243 (inactive) in experiment [8]; -0.755 (inactive) and 0.13 (inactive) in experiment [12]; -0.548 (inactive) and -0.894 (inactive) in [13]; -0.929 (inactive) and -0.544 (inactive) in experiment [14]; 1.92 (inactive) and 0.715 (inactive) in experiment [16].
Turning to `C=C[C@H](C)[C@@H](O)c1ccc(OCCO)cc1`, the composite z-score was 0.535 and 0.672 in experiment [1]; -0.549 and -0.859 in experiment [2]; -0.215 and -0.188 in experiment [3]; -0.907 and -0.473 in [4]; -1.9 and -0.991 in experiment [5]; -0.612 and 0.783 in experiment [6]. Also, the composite z-score was -0.0529 and 0.395 in [7]; -0.552 and -0.723 in experiment [9]; -0.204 and -0.0393 in experiment [10]; -0.269 and 0.62 in experiment [11]; -0.982 and 0.448 in experiment [15]; -0.184 and -0.0816 in [17]. Further, the composite z-score in [18] is -0.565 and -0.187; in [19], -0.956 and -0.773; in [20], -0.403 and -0.216. The z-score was 1.94 (inactive) and 2.3 (inactive) in experiment [8]; -0.766 (inactive) and 0.227 (inactive) in experiment [12]; -0.467 (inactive) and -0.537 (inactive) in experiment [13]; -0.647 (inactive) and 0.024 (inactive) in [14]; 0.158 (inactive) and -0.18 (inactive) in [16].
As for `C=CCN(CCCCC)C(=O)C(c1cccs1)N(C(=O)/C=C\C(=O)O)c1ccc(CCO)cc1` (stereo not given), the composite z-score in [1] is 0.786 and 0.657; in experiment [2], -1.96 and -1.13; in experiment [3] it was -0.182 and -0.201; in experiment [4] it was -0.507 and -1.34; in experiment [5], -1.77 and -0.81; in experiment [6], 0.279 and -0.706. Moreover, the composite z-score in experiment [7] was 1.53 and 1.51; in experiment [9], -0.713 and -0.498; in experiment [10], 0.106 and -0.274; in experiment [11], 0.275 and -0.0988; in experiment [15], 1.64 and 0.636; in [17] it was -0.254 and -0.0927. Moreover, the composite z-score in experiment [18] was -1.9 and -1.27; in experiment [19], -1.01 and -1.02; in experiment [20] it was -0.309 and -0.313. The z-score was 0.349 (inactive) and 0.348 (inactive) in experiment [8]; 0.472 (inactive) and 0.0638 (inactive) in [12]; -0.265 (inactive) and 0.206 (inactive) in [13]; 0.499 (inactive) and 0.494 (inactive) in experiment [14]; 0.295 (inactive) and -0.109 (inactive) in [16].
For the compound `C[C@@]1([C@@H](NC(=O)Cc2ccccc2)c2ccc(-c3ccccc3)cc2)C[C@H]1C1CCCCC1`, the composite z-score in experiment [1] is 1.12 and 2.03 and -0.0771; in [2] it was 0.528 and 0.149 and 0.36; in [3] it was 0.611 and 0.674 and -0.218; in [4], 0.602 and 0.59 and 0.392; in experiment [5] it was 0.866 and 0.815 and 0.536; in [6] it was 1.41 and 0.96 and 0.841. Moreover, the composite z-score in experiment [7] is 0.911 and 0.56 and 0.909; in experiment [9], 0.57 and 2.41 and 1.59; in experiment [10], 0.319 and 2.76 and -0.609; in experiment [11], 0.314 and 0.316 and 0.125; in experiment [15] it was -0.331 and 2.71 and 2.97; in [17] it was 0.586 and 1.19 and -0.294. In addition, the composite z-score in experiment [18] is -0.0626 and -0.481 and -0.08; in experiment [19], 0.444 and 0.213 and 0.544; in [20], 0.0843 and 0.812 and -0.116. For the same compound, the z-score in experiment [8] is -1.2 (inactive) and -0.806 (inactive) and 1.29 (inactive); in experiment [12] it was 0.375 (inactive) and 0.029 (inactive) and 0.56 (inactive); in [13], -6 (inactive) and -0.107 (inactive) and 1.45 (inactive); in [14], -0.167 (inactive) and 0.998 (inactive) and 2.36 (inactive); in experiment [16], -1.16 (inactive) and -0.413 (inactive) and -1.74 (inactive).
